# PMC7862700, “An all-to-all approach to the identification of sequence-specific readers for epigenetic DNA modifications on cytosine”
# How the values were obtained:
# Experiment in all cases: DAPPL (digital affinity profiling via proximity ligation, sequencing); 10 mM Tris-HCl pH 7.5, 50 mM NaCl, 1 mM DTT, 4% glycerol, room temperature, 30 min; GST-TFs on glutathione beads, 16-mer random dsDNA library, 0.1% formaldehyde crosslink after washing; high values mean tight binding
# FEV = biological target: T1, FEV (Homo sapiens, UniProt Q99581 1-238); conditions: protein: recombinant; tags: N-terminal GST; dsDNA, one strand shown
# T1 sequence: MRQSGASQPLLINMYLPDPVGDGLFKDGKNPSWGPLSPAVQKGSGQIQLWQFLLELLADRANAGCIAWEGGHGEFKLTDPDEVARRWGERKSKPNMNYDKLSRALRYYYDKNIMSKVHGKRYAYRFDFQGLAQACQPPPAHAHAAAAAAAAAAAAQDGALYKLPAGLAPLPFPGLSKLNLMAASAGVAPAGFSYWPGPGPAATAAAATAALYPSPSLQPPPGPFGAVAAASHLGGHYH
# Method in brief: (§1)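 After expression in yeast as GST fusions, human transcription factors were bound to glutathione beads, DNA-barcoded and mixed with a tag-only sample. The pools were incubated with 200 nmole of a 16-mer random double-stranded DNA library in Tris/NaCl/DTT/glycerol buffer (30 min, room temperature), washed and crosslinked with 0.1% formaldehyde. Proximity ligation with BsaI/T4 ligase ran for 1 h at 37 °C, before PCR amplification and sequencing on an Illumina NextSeq500. Binding signal is a hexamer's read frequency for a factor divided by its frequency for the tag-only sample.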
# ETV5 = ETV5 (Homo sapiens, UniProt P41161 1-510); conditions: protein: recombinant; tags: N-terminal GST; dsDNA, one strand shown
# Sequence of ETV5 (P41161 whole entry): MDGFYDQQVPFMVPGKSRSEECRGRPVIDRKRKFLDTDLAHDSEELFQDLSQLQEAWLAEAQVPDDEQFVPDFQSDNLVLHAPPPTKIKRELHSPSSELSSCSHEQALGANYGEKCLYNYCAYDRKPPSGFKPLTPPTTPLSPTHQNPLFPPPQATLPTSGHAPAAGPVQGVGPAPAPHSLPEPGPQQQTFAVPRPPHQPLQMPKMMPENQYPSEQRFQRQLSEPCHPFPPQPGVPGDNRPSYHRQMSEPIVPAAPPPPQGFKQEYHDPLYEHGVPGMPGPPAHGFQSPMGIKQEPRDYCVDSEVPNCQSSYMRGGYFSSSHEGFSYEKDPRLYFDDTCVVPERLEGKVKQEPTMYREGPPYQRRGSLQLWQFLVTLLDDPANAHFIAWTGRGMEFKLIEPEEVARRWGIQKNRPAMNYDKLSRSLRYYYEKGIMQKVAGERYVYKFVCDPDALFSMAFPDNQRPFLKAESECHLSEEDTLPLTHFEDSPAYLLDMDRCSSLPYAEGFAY
# Method in brief: as §1
# HSF1 = HSF1 (Homo sapiens, UniProt Q00613 1-529); conditions: protein: recombinant; tags: N-terminal GST; chain copies: 3; dsDNA, one strand shown
# Sequence of HSF1 (Q00613 whole entry): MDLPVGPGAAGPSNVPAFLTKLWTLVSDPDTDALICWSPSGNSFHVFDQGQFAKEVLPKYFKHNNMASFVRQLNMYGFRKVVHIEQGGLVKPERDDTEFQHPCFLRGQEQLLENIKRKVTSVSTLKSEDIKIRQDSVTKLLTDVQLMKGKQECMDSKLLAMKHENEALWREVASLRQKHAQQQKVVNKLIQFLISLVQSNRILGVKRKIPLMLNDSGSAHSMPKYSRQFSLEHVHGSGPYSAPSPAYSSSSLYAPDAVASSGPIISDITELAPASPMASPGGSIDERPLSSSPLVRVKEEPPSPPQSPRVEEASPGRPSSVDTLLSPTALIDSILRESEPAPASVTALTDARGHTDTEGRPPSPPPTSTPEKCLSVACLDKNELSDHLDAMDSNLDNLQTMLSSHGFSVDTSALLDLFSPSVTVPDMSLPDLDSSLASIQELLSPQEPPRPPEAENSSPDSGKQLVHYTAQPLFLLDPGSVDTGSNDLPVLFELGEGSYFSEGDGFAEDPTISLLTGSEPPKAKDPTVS
# Method in brief: as §1
# SPIC = biological target: T2, SPIC (Homo sapiens, UniProt Q8N5J4 1-248); conditions: protein: recombinant; tags: N-terminal GST; dsDNA, one strand shown
# T2 sequence: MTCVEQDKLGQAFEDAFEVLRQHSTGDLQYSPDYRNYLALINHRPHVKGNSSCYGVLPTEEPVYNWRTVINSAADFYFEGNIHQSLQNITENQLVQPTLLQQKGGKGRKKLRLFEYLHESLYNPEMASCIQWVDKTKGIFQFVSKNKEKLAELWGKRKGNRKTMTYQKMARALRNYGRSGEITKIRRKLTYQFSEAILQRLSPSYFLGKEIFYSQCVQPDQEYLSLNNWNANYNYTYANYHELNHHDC
# Method in brief: as §1
# ELF4 = ELF4 (Homo sapiens, UniProt Q99607 1-663); conditions: protein: recombinant; tags: N-terminal GST; dsDNA, one strand shown
# Sequence of ELF4 (Q99607 whole entry): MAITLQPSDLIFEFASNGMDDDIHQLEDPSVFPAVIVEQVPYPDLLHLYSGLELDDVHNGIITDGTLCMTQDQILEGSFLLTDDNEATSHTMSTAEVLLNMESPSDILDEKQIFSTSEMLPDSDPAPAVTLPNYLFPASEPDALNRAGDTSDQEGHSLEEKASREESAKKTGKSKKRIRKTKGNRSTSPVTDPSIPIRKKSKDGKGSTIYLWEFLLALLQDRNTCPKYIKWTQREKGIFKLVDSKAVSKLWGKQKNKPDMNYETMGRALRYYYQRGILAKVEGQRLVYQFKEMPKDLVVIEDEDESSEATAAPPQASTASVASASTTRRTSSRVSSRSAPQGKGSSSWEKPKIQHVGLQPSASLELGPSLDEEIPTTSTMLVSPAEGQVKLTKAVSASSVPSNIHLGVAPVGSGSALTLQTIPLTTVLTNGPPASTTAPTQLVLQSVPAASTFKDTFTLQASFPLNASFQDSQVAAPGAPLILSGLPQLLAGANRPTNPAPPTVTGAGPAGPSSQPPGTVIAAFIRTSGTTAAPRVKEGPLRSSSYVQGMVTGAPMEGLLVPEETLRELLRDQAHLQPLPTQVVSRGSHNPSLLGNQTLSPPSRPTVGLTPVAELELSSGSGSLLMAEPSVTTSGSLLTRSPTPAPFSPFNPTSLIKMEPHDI
# Method in brief: as §1
# ELK4 = biological target: T3, ELK4 (Homo sapiens, UniProt P28324-2 1-405); conditions: protein: recombinant; tags: N-terminal GST; dsDNA, one strand shown
# T3 sequence: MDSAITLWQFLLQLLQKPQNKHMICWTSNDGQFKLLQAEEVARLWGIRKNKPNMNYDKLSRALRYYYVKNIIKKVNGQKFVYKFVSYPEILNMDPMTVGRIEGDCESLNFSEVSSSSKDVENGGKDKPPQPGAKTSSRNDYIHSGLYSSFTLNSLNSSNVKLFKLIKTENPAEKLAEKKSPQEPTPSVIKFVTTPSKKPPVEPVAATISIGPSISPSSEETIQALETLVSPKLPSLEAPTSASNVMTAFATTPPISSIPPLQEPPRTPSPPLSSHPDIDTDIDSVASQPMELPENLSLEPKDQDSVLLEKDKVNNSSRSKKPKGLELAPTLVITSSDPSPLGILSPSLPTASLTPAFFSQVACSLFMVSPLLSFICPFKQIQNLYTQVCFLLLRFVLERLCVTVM
# Method in brief: as §1
# ETV2 = biological target: T4, ETV2 (Homo sapiens, UniProt O00321 1-342); conditions: protein: recombinant; tags: N-terminal GST; dsDNA, one strand shown
# T4 sequence: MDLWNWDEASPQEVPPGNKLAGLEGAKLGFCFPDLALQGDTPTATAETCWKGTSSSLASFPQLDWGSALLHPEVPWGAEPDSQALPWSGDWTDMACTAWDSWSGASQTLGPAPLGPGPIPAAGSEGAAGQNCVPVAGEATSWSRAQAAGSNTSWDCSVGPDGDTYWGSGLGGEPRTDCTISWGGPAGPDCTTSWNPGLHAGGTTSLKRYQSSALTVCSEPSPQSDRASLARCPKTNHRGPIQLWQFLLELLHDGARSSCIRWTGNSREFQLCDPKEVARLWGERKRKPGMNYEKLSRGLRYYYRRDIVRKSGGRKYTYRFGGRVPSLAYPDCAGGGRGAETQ
# Method in brief: as §1
# ELF3 = biological target: T5, ELF3 (Homo sapiens, UniProt P78545 1-371); conditions: protein: recombinant; tags: N-terminal GST; dsDNA, one strand shown
# T5 sequence: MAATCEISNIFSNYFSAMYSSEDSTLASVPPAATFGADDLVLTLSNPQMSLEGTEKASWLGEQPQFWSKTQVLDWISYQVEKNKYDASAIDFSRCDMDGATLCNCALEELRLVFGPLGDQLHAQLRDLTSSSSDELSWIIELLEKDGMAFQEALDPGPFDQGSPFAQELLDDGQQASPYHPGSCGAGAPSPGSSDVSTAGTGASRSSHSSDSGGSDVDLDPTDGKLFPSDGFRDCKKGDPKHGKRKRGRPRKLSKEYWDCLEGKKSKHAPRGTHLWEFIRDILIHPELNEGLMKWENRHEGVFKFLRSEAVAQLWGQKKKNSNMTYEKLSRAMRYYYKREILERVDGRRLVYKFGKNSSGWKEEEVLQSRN
# Method in brief: as §1
# ETV1 = ETV1 (Homo sapiens, UniProt P50549 1-477); conditions: protein: recombinant; tags: N-terminal GST; dsDNA, one strand shown
# Sequence of ETV1 (P50549 whole entry): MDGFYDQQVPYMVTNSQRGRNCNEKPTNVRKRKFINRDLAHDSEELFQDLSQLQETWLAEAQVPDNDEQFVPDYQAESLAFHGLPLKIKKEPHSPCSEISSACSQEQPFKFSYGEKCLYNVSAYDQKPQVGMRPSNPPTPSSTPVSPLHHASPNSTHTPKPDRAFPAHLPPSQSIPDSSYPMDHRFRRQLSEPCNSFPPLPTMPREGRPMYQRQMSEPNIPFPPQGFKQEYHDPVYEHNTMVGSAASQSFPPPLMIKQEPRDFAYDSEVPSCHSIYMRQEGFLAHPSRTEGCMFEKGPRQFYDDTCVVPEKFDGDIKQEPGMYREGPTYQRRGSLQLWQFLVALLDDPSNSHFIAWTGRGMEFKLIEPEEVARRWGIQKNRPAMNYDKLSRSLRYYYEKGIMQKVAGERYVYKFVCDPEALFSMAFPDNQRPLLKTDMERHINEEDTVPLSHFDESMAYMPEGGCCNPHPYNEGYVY
# Method in brief: as §1
Sequence,binding signal (FEV),binding signal (ETV5),binding signal (HSF1),binding signal (SPIC),binding signal (ELF4),binding signal (ELK4),binding signal (ETV2),binding signal (ELF3),binding signal (ETV1)
AACACG,"1.19 fold enrichment (6-mer frequency, TF over GST control)","1.25 fold enrichment (6-mer frequency, TF over GST control)","1.02 fold enrichment (6-mer frequency, TF over GST control)","1.33 fold enrichment (6-mer frequency, TF over GST control)","1.24 fold enrichment (6-mer frequency, TF over GST control)","1.22 fold enrichment (6-mer frequency, TF over GST control)","1.07 fold enrichment (6-mer frequency, TF over GST control)","1.19 fold enrichment (6-mer frequency, TF over GST control)","1.24 fold enrichment (6-mer frequency, TF over GST control)"
TGAAAA,"1.06 fold enrichment (6-mer frequency, TF over GST control)","1.02 fold enrichment (6-mer frequency, TF over GST control)","1.14 fold enrichment (6-mer frequency, TF over GST control)","1.11 fold enrichment (6-mer frequency, TF over GST control)","1.11 fold enrichment (6-mer frequency, TF over GST control)","1.08 fold enrichment (6-mer frequency, TF over GST control)","1.08 fold enrichment (6-mer frequency, TF over GST control)","1.08 fold enrichment (6-mer frequency, TF over GST control)","1.01 fold enrichment (6-mer frequency, TF over GST control)"
CCTGGG,"1.05 fold enrichment (6-mer frequency, TF over GST control)","1.05 fold enrichment (6-mer frequency, TF over GST control)","1.01 fold enrichment (6-mer frequency, TF over GST control)","1.05 fold enrichment (6-mer frequency, TF over GST control)","1.09 fold enrichment (6-mer frequency, TF over GST control)","1.08 fold enrichment (6-mer frequency, TF over GST control)","1.29 fold enrichment (6-mer frequency, TF over GST control)","1.06 fold enrichment (6-mer frequency, TF over GST control)","1.16 fold enrichment (6-mer frequency, TF over GST control)"
ACGTAC,"1.17 fold enrichment (6-mer frequency, TF over GST control)","1.21 fold enrichment (6-mer frequency, TF over GST control)","1.04 fold enrichment (6-mer frequency, TF over GST control)","1.18 fold enrichment (6-mer frequency, TF over GST control)","1.23 fold enrichment (6-mer frequency, TF over GST control)","1.24 fold enrichment (6-mer frequency, TF over GST control)","1.32 fold enrichment (6-mer frequency, TF over GST control)","1.25 fold enrichment (6-mer frequency, TF over GST control)","1.18 fold enrichment (6-mer frequency, TF over GST control)"
GTTCAA,"1.08 fold enrichment (6-mer frequency, TF over GST control)","1.14 fold enrichment (6-mer frequency, TF over GST control)","1.03 fold enrichment (6-mer frequency, TF over GST control)","1.15 fold enrichment (6-mer frequency, TF over GST control)","1.15 fold enrichment (6-mer frequency, TF over GST control)","1.16 fold enrichment (6-mer frequency, TF over GST control)","1.05 fold enrichment (6-mer frequency, TF over GST control)","1.22 fold enrichment (6-mer frequency, TF over GST control)","1.23 fold enrichment (6-mer frequency, TF over GST control)"
CCGGCA,"1.53 fold enrichment (6-mer frequency, TF over GST control)","1.47 fold enrichment (6-mer frequency, TF over GST control)","1.01 fold enrichment (6-mer frequency, TF over GST control)","1.32 fold enrichment (6-mer frequency, TF over GST control)","1.28 fold enrichment (6-mer frequency, TF over GST control)","1.24 fold enrichment (6-mer frequency, TF over GST control)","1.28 fold enrichment (6-mer frequency, TF over GST control)","1.31 fold enrichment (6-mer frequency, TF over GST control)","1.46 fold enrichment (6-mer frequency, TF over GST control)"
TGACCA,"1.22 fold enrichment (6-mer frequency, TF over GST control)","1.23 fold enrichment (6-mer frequency, TF over GST control)","1.05 fold enrichment (6-mer frequency, TF over GST control)","1.06 fold enrichment (6-mer frequency, TF over GST control)","1.29 fold enrichment (6-mer frequency, TF over GST control)","1.29 fold enrichment (6-mer frequency, TF over GST control)","1.17 fold enrichment (6-mer frequency, TF over GST control)","1.11 fold enrichment (6-mer frequency, TF over GST control)","1.21 fold enrichment (6-mer frequency, TF over GST control)"
TGCCGC,"1.27 fold enrichment (6-mer frequency, TF over GST control)","1.23 fold enrichment (6-mer frequency, TF over GST control)","1.03 fold enrichment (6-mer frequency, TF over GST control)","1.15 fold enrichment (6-mer frequency, TF over GST control)","1.35 fold enrichment (6-mer frequency, TF over GST control)","1.23 fold enrichment (6-mer frequency, TF over GST control)","1.06 fold enrichment (6-mer frequency, TF over GST control)","1.07 fold enrichment (6-mer frequency, TF over GST control)","1.3 fold enrichment (6-mer frequency, TF over GST control)"
